# Bioassay records (PubChem BioAssay)
# Mcl-1 Bim block – inhibitors of Bim peptide binding to Mcl-1, primary screen, biochemical, bead-based flow cytometry, multiplex | AID 1009, 2008 | inhibition, % at 10 µM | 190,000 compounds, 0.1% hits | Induced myeloid leukemia cell differentiation protein Mcl-1 (Homo sapiens), Q07820 | Bim peptide-Mcl-1 binding; in the data active = inhibition above about 40%
# Mcl1-Bid inh – Mcl-1/Bid binding inhibitors, primary screen, biochemical, TR-FRET, 1536-well; Induced myeloid leukemia cell differentiation protein Mcl-1 (Homo sapiens), Q07820; TR-FRET Mcl-1/Bid-Dy647 peptide binding; inhibition, % at 21.7 µM; 220,000 compounds, 0.97% hits;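 active = compounds that cut the binding signal by more than half at the single screening dose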;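 also: His-tagged Mcl-1 with europium anti-His antibody binding Bid BH3 peptide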
# Mcl1-Noxa inh – Mcl-1/Noxa binding inhibitors, primary screen, biochemical, TR-FRET, 1536-well; inhibition, % at 21.7 µM; TR-FRET Mcl-1/Noxa peptide binding, 2 h; 220,000 compounds, 1.5% hits;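 active = compounds that cut the protein-peptide binding signal by more than 50% relative to plate controls in a single-dose test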;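 also: His-tagged Mcl-1 with rhodamine Noxa BH3 peptide and terbium anti-His antibody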
# eIF4E 4G PPI – eIF4E–eIF4G protein interaction inhibitors, primary screen, biochemical, uHTS, TR-FRET, eIF4GI fragment; 220,000 compounds, 0.37% hits; inhibition, % at 21.7 µM; AID 782, 2007; Eukaryotic translation initiation factor 4E (Mus musculus) + Eukaryotic translation …; TR-FRET eIF4E-eIF4GI(517-606) binding, 2 h;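 active = inhibition above about 30%, limit read from the data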
# Target sequence (P63073 whole entry, looked up, the tested form may be a part): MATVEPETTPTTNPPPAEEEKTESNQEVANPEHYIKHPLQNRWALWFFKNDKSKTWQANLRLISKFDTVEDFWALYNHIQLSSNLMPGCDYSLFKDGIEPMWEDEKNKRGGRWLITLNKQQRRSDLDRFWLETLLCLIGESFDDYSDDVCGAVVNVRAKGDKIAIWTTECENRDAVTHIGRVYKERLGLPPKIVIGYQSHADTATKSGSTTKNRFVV
# Target sequence (Q04637 whole entry, looked up, the tested form may be a part): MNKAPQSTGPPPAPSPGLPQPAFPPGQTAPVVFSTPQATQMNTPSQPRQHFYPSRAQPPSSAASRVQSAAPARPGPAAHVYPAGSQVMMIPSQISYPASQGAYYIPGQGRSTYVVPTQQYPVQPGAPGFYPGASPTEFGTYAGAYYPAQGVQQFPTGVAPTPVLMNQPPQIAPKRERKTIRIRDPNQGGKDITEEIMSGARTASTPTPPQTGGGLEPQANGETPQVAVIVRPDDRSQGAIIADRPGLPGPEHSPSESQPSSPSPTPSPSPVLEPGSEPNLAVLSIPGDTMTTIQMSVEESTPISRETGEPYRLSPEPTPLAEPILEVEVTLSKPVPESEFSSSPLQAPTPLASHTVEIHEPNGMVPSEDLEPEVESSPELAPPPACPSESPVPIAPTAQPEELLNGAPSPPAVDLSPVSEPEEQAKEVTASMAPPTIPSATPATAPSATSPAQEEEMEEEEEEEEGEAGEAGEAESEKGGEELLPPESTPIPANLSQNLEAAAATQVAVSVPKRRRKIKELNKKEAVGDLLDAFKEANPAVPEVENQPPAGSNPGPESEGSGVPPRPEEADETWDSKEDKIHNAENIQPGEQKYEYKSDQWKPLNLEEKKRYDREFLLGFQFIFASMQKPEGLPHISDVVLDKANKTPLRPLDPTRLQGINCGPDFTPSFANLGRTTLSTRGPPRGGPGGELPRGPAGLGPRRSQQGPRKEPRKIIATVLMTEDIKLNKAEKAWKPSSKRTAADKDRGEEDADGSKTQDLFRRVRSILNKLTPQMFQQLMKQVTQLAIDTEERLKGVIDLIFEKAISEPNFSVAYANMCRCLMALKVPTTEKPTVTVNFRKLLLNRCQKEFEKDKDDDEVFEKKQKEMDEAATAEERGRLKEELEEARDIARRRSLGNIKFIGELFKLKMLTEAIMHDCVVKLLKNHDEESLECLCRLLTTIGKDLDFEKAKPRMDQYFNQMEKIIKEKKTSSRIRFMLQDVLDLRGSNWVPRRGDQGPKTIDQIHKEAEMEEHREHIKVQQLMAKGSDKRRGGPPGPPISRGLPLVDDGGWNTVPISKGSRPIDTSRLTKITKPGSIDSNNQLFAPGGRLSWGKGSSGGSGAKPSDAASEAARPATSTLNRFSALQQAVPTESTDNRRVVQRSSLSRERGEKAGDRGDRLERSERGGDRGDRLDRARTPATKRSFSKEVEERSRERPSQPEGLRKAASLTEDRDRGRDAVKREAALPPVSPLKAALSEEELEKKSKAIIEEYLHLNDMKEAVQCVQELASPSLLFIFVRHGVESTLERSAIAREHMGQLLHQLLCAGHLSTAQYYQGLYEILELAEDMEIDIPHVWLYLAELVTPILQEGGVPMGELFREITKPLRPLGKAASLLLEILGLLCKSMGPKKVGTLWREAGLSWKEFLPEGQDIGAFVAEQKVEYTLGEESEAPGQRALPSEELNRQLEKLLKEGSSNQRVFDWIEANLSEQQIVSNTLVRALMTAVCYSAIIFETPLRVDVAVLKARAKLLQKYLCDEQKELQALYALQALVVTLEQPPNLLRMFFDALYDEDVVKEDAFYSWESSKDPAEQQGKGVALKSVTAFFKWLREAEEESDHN
# Pf gametocyte – late stage P. falciparum gametocyte viability inhibitors, primary screen, ATP luminescence, HTS; P. falciparum stage V gametocytes, 24 h; inhibition, % at 10.9 µM; 150,000 compounds, 0.065% hits; AID 743093, 2013;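 active = inhibition above the mean plus 3 SD of compounds within the control limits, set per campaign, cut at about 38% in these data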
# 14-3-3 Bad inh – inhibitors of 14-3-3 zeta/Bad binding, primary screen, biochemical, TR-FRET, bovine 14-3-3 zeta; TR-FRET 14-3-3zeta/Dy647-pBad peptide displacement, 1 h; inhibition, % at 21.7 µM; 220,000 compounds, 0.71% hits; AID 781, 2007;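 active = inhibition above about 70%, limit read from the data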
# A number is an active result; - = inactive; . = not tested or not shown; [ ] = dose if it differs, or a comment. A selection: hits, their analogues and other compounds. The true share with any hit is near 2.7%.
SMILES,Mcl-1 Bim block,Mcl1-Bid inh,Mcl1-Noxa inh,eIF4E 4G PPI,Pf gametocyte,14-3-3 Bad inh
O=c1cc(-c2ccccc2Cl)oc2c(Br)ccc(O)c12,-,-,-,-,.,-
Cc1ccc(-c2nc3s/c(=C\c4ccco4)c(=O)n3n2)cc1,-,-,52.1,-,.,-
O=C(CNC(=O)c1ccccc1F)Nc1ccccc1C(F)(F)F,-,-,-,-,-,-
Cc1cc(O)c(/C=N/Nc2ccc(Cl)cc2)c(=O)o1,-,-,-,-,-,-
Cc1[nH]c2ccccc2c1/C=C/c1nc2ccccc2c(=O)[nH]1,.,64,74,-,-,82
CCc1cc2c3c(c1)C1(C(=O)N3C(C)(C)CC2C)C(C#N)=C(N)N2C(=C1C#N)Nc1ccccc12 (configuration not stated),-,-,-,-,.,-
Cc1cc(C)n2nc(C(=O)NCc3ccccc3)cc2n1,-,-,-,30,.,-
O=C(COC(=O)C1CC2C=CC1C2)Nc1cccc(S(=O)(=O)N2CCOCC2)c1 (configuration not stated),.,-,-,-,-,-
O=c1[nH]c2c(s1)C(c1cccnc1)C1C3CCC(C3)C1S2 (configuration not stated),.,-,-,-,.,-
COc1ccc2c(Cl)c(C(=O)N/N=C/c3ccc4c(c3)OCO4)sc2c1,-,-,-,-,-,72.5[fluorescence artefact?]
COc1cc(Cl)c(C)cc1NC(=O)CSc1cc(Cl)ccc1Cl,-,-,56,-,-,-
c1ccc(CCNc2ncnc3c2nnn3Cc2ccccc2)cc1,-,-,-,-,.,-
CC(C)c1nnc(NC(=O)Cc2ccc(Br)cc2)s1,-,-,-,-,-,-
O=c1[nH]c(=S)[nH]c(O)c1N=Nc1ccc(-c2ccccc2)cc1[N+](=O)[O-],-,-,92,-,.,-
Cn1c(-c2cc3c(C(F)(F)F)nn(C)c3s2)n[nH]c1=S,-,-,-,-,.,-
COC(=O)c1ccc(Oc2coc3cc(OCc4ccc([N+](=O)[O-])cc4)ccc3c2=O)cc1,-,94,55,-,-,-
CSc1ccccc1NC(=O)c1cc(-c2cccnc2)nc2ccc(Br)cc12,-,64,-,-,-,89
S=C(NNc1ccnc2cc(Cl)ccc12)Nc1ccc(Cl)cc1Cl,.,62,85,-,-,92
CCCCNC(C(=O)Nc1ccc([N+](=O)[O-])cc1Br)c1ccccc1 (configuration not stated),-,-,-,-,-,71.1
COc1ccc(/C=C/c2nnc(NC(=O)CC(C)C)s2)cc1,.,-,-,-,-,-
COC(=O)Cc1ccc(NC(=S)NNC(=O)C2CC2)cc1,.,-,-,-,-,-
CCC1S/C(=N\S(=O)(=O)c2cccs2)N(C2CCCCC2)C1=O (configuration not stated),-,-,-,-,-,-
COc1ccc(N(C(=O)CS(=O)CC(=O)Nc2ccc(F)cc2)C(C(=O)NC2CCCCC2)c2cccs2)cc1 (configuration not stated),-,61.5,-,-,-,-
CC(=O)Nc1ccc(OCCCNC(=O)c2c(-c3ccccc3)noc2C)cc1,.,-,-,35,-,-
CS/C(=N\S(=O)(=O)c1cccs1)Nc1ccc(F)c(Cl)c1,-,-,-,-,59,-
SMILES,Mcl-1 Bim block,Mcl1-Bid inh,Mcl1-Noxa inh,eIF4E 4G PPI,Pf gametocyte,14-3-3 Bad inh
CC(C)Nc1ccc(Nc2ccnc3cc4ccccc4cc23)cc1,.,-,68,-,-,-
Cc1ccsc1/C=C/C1=Cc2c(sc(NC(=O)CSc3n[nH]c(N)n3)c2C#N)C(C)(C)C1,-,-,89,-,.,-
CCNS(=O)(=O)c1ccc2c(c1)n(C)c(=O)n2C,-,-,-,-,.,-
CN(C)c1ccc(C=NCCC2(O)CCOC(C)(C)C2)cc1 (configuration not stated),-,-,-,-,.,-
O=c1oc(Nc2cccc(Cl)c2)nc2ccccc12,-,-,-,-,.,-
CCOC(=O)c1c(C)[nH]c(C(=O)COC(=O)/C=C/c2ccc(O)c(OC)c2)c1C,-,-,-,-,.,-
COc1ccc(CCNc2c([N+](=O)[O-])ncn2C)cc1OC,.,-,-,-,-,-
O=C(CCSc1ccc(Cl)cc1)c1cccs1,-,-,56.7,-,.,-
O=C(COc1ccc(/C=N/NC(=O)c2cc3ccccc3o2)cc1Br)Nc1ccccc1,-,82.0,-,-,.,85.8[fluorescence artefact?]
COc1ccc(Nc2cc(C)c3c(O)cccc3n2)cc1,.,-,77.5,-,-,-
CC1(C)CC(=O)C=C(c2ccc(F)nc2)C1,.,.,.,.,-,.
CCCCCC#CCC#CCC#CCC#CCCCC(=O)O,-,100,103,36,.,89
CCCCC(c1nnnn1C1CCCC1)N1CCN(C2CCCC2)CC1 (configuration not stated),-,-,-,-,-,-
CC(=O)N(/N=C/c1cccc(C)c1)c1nc(-c2ccc(Br)cc2)cs1,-,99.0,-,-,.,-
Cc1cccc(NC(=O)CN2C(=O)N/C(=C/c3ccc(C)o3)C2=O)c1,-,-,85,-,.,-
NS(=O)(=O)c1cc(C(=O)OCC(=O)Nc2ccc(Cl)cc2[N+](=O)[O-])ccc1Cl,-,-,-,-,-,-
CCOc1cc(C(=O)Nc2ccc(F)cc2)cc(Br)c1OC,-,-,-,-,-,-
CCOc1ccccc1CN1CCN(CCCn2cccn2)CC1CCO (configuration not stated),-,-,-,-,-,-
Cc1ccc(S(=O)(=O)N2C(=O)/C(=C3\SC(=S)NC3=O)c3ccccc32)cc1,.,-,70,-,.,-
O=C(O)COn1c(-c2ccccc2)nc2ccc([N+](=O)[O-])cc21,-,-,54.6,-,-,-
C/C(=N\NC(=O)COc1ccc(C(C)(C)C)cc1)c1ccc2c(c1)OCCO2,65,-,-,-,-,-
Cc1cc(-c2cc(-c3ccc(Cl)cc3)nc(N)c2C#N)co1,-,-,67,-,-,-
COc1ccc(NC(=O)c2c3c(nc4ccccc24)CCC3)cc1S(=O)(=O)N1CCOCC1,-,-,67,-,.,-
N=c1n(CC(=O)c2cccc([N+](=O)[O-])c2)c2ccccc2n1Cc1ccccc1,-,-,-,-,-,-
FC(F)(F)c1cccc(N2CCN(CC3CC4C=CC3C4)CC2)c1 (configuration not stated),-,-,-,-,.,83.0
Cc1ccccc1OCC(=O)N/N=C/c1ccccn1,64,-,-,-,-,-
